Shiga toxin inh: A qHTS for Small Molecule Inhibitors of Shiga Toxin | 290,000 compounds, 9.2% hits | inhibition, % at 38.7 µM | Vero cells, Shiga toxin protein synthesis inhibition reporter; in the data active = inhibition mostly above about 28%, no sharp cut-off; inactive = mostly below about 43%; note: 0% is about no effect
Pf growth 96h: Primary qHTS for delayed death inhibitors of the malarial parasite plastid, 96 hour incubation; 320,000 compounds, 6.9% hits; Potency, µM (doses to about 28.7 µM), inactives show at the top dose activity change, negative = inhibition, hits mostly inhibitors; P. falciparum luciferase reporter growth, 96 h; note: potency is the fitted concentration of half-maximal effect; % is set by controls: 0 for no effect and ±100 for the full control effect
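96 h incubation, 37 C, 5% CO2, of luciferase-reporter P. falciparum-infected RBCs (2% hematocrit, 0.05% parasitemia final) with test compounds; endpoint luminescence.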
Cycloheximide cs: Cycloheximide Counterscreen for Small Molecule Inhibitors of Shiga Toxin; cell reporter, cycloheximide protein synthesis inhibition counterscreen; max response, %; 300,000 compounds, 12% hits; in the data active = max response mostly above about 13%, no sharp cut-off; inactive = mostly below about 14%; note: read at 38.3 µM for the half of the compounds with a filed dose; 0% is about no effect
HCV inhibitor: qHTS Assay for Inhibitors of Hepatitis C Virus (HCV) | 340,000 compounds, 3.4% hits | Huh7.5.1 HCVcc-Cre infection, luciferase reporter, 44 h | Potency, µM (doses to about 41.8 µM), for inactives: at the top dose activity change, negative = inhibition, usual class: inhibitors; note: potency is the fitted concentration of half-maximal effect; % is set by controls: 0 for no effect and ±100 for the full control effect
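Cells (1,000/well) were plated 4 h before compound, then infected with HCVcc-Cre virus (~0.5 moi). After 44 h further culture, infection was read as luciferase luminescence following a 15 min substrate incubation at room temperature.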
AMA1-RON2 inh: qHTS for Inhibitors of AMA1-RON; Towards Development of Antimalarial Drug Lead: Primary Screen; AlphaScreen AMA1-biotinylated RON2 peptide binding; Potency, µM (series often up to 58.2 µM), without a hit: at the top dose activity change, negative = inhibition, actives largely listed as inhibitors; 360,000 compounds, 0.2% hits; AID 720542, 2013;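 note: potency is the fitted concentration of half-maximal effect; 0% = vehicle wells and -100% = peptide control; nearly all actives have a fitted effect of over 45% in size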
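AMA1 (3D7) with his tag at 25 nM final met compounds first, then biotinylated RON2 peptide at 25 nM; detection used donor plus acceptor beads, 10 µg/mL apiece, read by AlphaScreen after 30 min at room temperature.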
Pf growth 48h: Primary qHTS for delayed death inhibitors of the malarial parasite plastid, 48 hour incubation. 310,000 compounds, 5.9% hits. P. falciparum luciferase growth in erythrocytes, 48 h. Potency, µM (series often up to 28.7 µM), for the others: top-dose activity change, negative = inhibition, most hits filed as inhibitors. AID 504832, 2011; note: potency is the fitted concentration of half-maximal effect; % is set by controls: 0 for no effect and ±100 for the full control effect
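A one-generation exposure of luciferase-tagged malaria parasites in RPMI 1640/Albumax erythrocyte culture, 37 C and 5% CO2. Inhibition is inferred from decreased luminescence after adding detection reagent.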
Numbers without * were called inactive; i = inactive; u = inconclusive; x = no result given; [ ] = dose if it differs, or a comment. The list is not random: actives were taken first. Their share in the collection is about 21%. Unless noted, calls come from the whole dose curve; as a rule, active = well fitted curve in the direction sought with a large enough effect; inconclusive = small, poorly fitted or top-dose-only effect, or another doubt; inactive = no such curve, though single readings can be large; an effect the other way counts as inactive or inconclusive.

SMILES	Shiga toxin inh	Pf growth 96h	Cycloheximide cs	HCV inhibitor	AMA1-RON2 inh	Pf growth 48h
CCCCNC(=O)c1cn(CC)c2cc(N3CCN(C)CC3)c(F)cc2c1=O	15	u	0	u	-6%	u
OCCCNCc1ccc(N(c2ccccc2)c2ccccc2)cc1	-19	2.3µM*	-7	u	-28%	u
CCOC(=O)CNC(=O)Cn1cnc2c(oc3ccccc32)c1=O	15	36%	34*	16%	-6%	50%
CCN1CC=C(c2c[nH]c3ccccc23)CC1	26	40%	-1	10µM*	12%	1µM*
Nc1nc(N)nc(-c2cc(O)ccc2O)n1	x	u	x	-15%	6%	u
CSc1nc(Cl)cc(Nc2ccc(O)cc2)n1	63	49%	42*	u	0%	205%
O=C(OCN1C(=O)C(=O)c2ccccc21)c1ccc(Cl)cc1	-8	-9%	0	12%	9%	4%
COc1cccc(-c2cnc3c(NC(C)=O)cc(-c4ccc(S(C)(=O)=O)cc4)cn23)c1	x	x	x	x	2%	x
COc1ccc(-c2csc3ncnc(N4CCN(c5ccccc5Cl)CC4)c23)cc1	-21	u	3	u	-15%	u
COc1cccc(C(=O)N/N=C/c2ccc(OC)c(COc3ccccc3C(N)=O)c2)c1	109*	u	57*	u	-6%	u
CC1(C(=O)NCc2ccccc2)CSCC(=O)N1Cc1cccc(C(F)(F)F)c1 (configuration not stated)	x	x	x	x	-4%	x
COc1ccc(NS(=O)(=O)c2cc(NC(=O)CCc3ccccc3)ccc2N2CCOCC2)cc1	x	x	x	u	-3%[11.6 µM]	x
COc1ccc(C(c2nnnn2C2CCCCC2)N2CCN(c3ccc(OC)cc3)CC2)cc1 (configuration not stated)	-10	x	-2	u	u	12µM*
CCc1cc(=O)oc2cc(OC3CCCCC3=O)ccc12 (configuration not stated)	22	27%	-2	-10%	-12%	37%
Cc1ccc(CSc2nnc(-c3ccccn3)n2C)cc1	94*	12%	24*	9%	-13%	-6%
COc1ccc(NC(=S)Nc2cccc(C(C)=O)c2)cc1OC	18	12µM*	14	1%	7%	-1%
CN1CCN(c2ncnc3c2ncn3[C@H]2CN(Cc3ccc(F)cc3)C[C@@H](CO)O2)CC1	x	x	x	x	-4%	x
Cc1ccc(NC(=O)c2ccc(OC(=O)COc3ccc(Cl)cc3C)cc2)cc1	15	377%	46*	22%	12%	263%
Cc1c(C(C)(C)C)c(C=S)n2ccccc12	-1	10µM*	-3	-20%	12%	x
CCc1nnc(NC(=O)CCC(=O)N2CCCC2)s1	-5	-8%	-5	11%	-6%	2%
O=C(Nc1cccc([N+](=O)[O-])c1)c1ccc2c(c1)OCCO2	89*	u	41*	-21%	-5%	219%
COc1ccc(N2CC(C(=O)Nc3ccc(S(=O)(=O)Nc4nccs4)cc3)CC2=O)c(OC)c1 (configuration not stated)	x	-31%	x	9%	-9%	-18%
Cn1c(=O)n(Cc2ccccc2)c(=O)c2c1nc1n2CCCN1Cc1ccccc1	-1	u	-2	16%	2%	u
Cc1ccc(Nc2nc(C(=O)NCC3CCCO3)cs2)cc1 (configuration not stated)	51*	-7%	24*	-15%	-8%	99%
CN(C)CCCN(C(=O)c1ccco1)c1nc2ccc(Br)cc2s1	-13	u	-4	u	-1%	u
SMILES	Shiga toxin inh	Pf growth 96h	Cycloheximide cs	HCV inhibitor	AMA1-RON2 inh	Pf growth 48h
CC(C)(C)c1ccc(NC(=O)COC(=O)C2(C)CC2(Cl)Cl)cc1 (configuration not stated)	77*	-20%	49*	11µM*	6%	-11%
CCNC(=O)C1(C)CCN(C(=O)c2ccc(-c3ccccc3)cc2)C1 (configuration not stated)	x	x	x	x	-4%	x
Cc1cccc(NC(=O)c2cccc(N3C(=O)C4C5C=CC(C6CC56)C4C3=O)c2)c1 (configuration not stated)	-8	u	-1	11µM*	2%	16%
O=C(c1ccc2ncsc2c1)N1CCN(c2ccc(O)cc2)CC1	15	-29%	-2	-11%	-3%	u
Cn1ccsc1=NC(=O)c1cccc(C#N)c1	61	37%	15*	-10%	13%	39%
COc1ccc(N=Nc2ccc(N)nc2N)cc1	107*	210%	70*	-1%	u	219%
CCN(CC)S(=O)(=O)c1ccc2c(c1)NC(=O)C1CCCN21 (configuration not stated)	-8	19%	-3	-2%	-12%	u
CC1Nc2ncnc(N3CCc4ccccc4C3)c2N(Cc2ccc(Cl)cc2)C1=O (configuration not stated)	x	5.2µM*	x	3%	12%	13µM*
Cc1ccc(NC(=O)CSc2ccc(C(N)=O)cc2[N+](=O)[O-])cc1C	17	23%	7	6%	-13%	24%
CCOC(=O)c1cc(-c2ccccc2)nc2c(O)cccc12	x	x	x	u	-20%	x
CC(C)(C)c1ccc(OCCNCc2ccccc2)cc1	x	-21%	1	0%	-19%	-16%
O=C(CCc1ccccc1)NNc1cc(N2CCCCC2)nc(N2CCCCC2)n1	1	u	-2	8%	-14%	u
COc1ccc(NC(=O)COC(=O)Cc2c(F)cccc2Cl)cc1OC	46	0%	21*	1%	-18%	-2%
Cc1ccc(CSCC(=O)Nc2ccc(N3CCOCC3)cc2N2CCOCC2)cc1	x	u	x	4%	2%	5.2µM*
O=C(NCCO)C(=O)NCC1OCCCN1S(=O)(=O)c1cc(F)ccc1F (configuration not stated)	-15	17%	-3	x	20%	10%
COc1cc(C=C2C(=O)c3ccccc3C2=O)ccc1O	78*	5%	28*	u	1%	33%
COc1ccc2nc(SC(C(=O)c3ccccc3)c3ccccc3)nc(C)c2c1 (configuration not stated)	-5	13µM*	1	u	-19%	u
CC1(C)[C@@H](O)CC[C@]2(C)C3C(O)C=C4[C@H]5C[C@@](C)(CO)CC[C@]5(C)CC[C@]4(C)[C@]3(C)CC[C@@H]12 (some centres not stated)	-6	u	1	-6%	-3%	-9%
COCCNc1c2c(nc3ccccc13)CCC2	-17	9.3µM*	-1	u	2%	u

Source: PubChem BioAssay
